# PrP 5UTR inh – suppresses PrP 5' UTR mRNA reporter expression; cell-based PrP 5' UTR mRNA reporter, plate reader; inhibition, % (no concentration beside the values); 0.35% of 340,000 active; in the data active = inhibition above about 52%; note: 0 = median of the neutral control wells
# Vc quorum ag-1 – inducers of Vibrio cholerae quorum light production without autoinducers; V. cholerae BH1578 lux reporter, luminescence, 6 h; activation, % at 18.7 µM; 0.16% of 350,000 active; AID 588436; in the data active = activation mostly above about 9.7%, no sharp cut-off
# 3CLpro inhibitor – SARS-CoV 3CLpro protease inhibition; 0.14% of 290,000 active; P0C6X7; AID 1706; inhibition, % at 6 µM; recombinant SARS-CoV 3CLpro, quenched FRET peptide cleavage; in the data active = inhibition above about 12%
# PfHsp40 rescue – compounds rescuing yeast from Plasmodium falciparum HSP40 toxicity | S. cerevisiae expressing PfHsp40, growth rescue, ATP luminescence | growth rescue, % at 12.5 µM | 0.68% of 340,000 active; in the data active = growth rescue above about 28%, passing the limit was not always enough;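 note: yeast W303a lacking pdr1 and pdr3 grown in galactose medium; growth measured after three days at 30 °C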
# SSB-PriA inh – blocks PriA binding to SSB C-terminal tail; AlphaScreen SSBct-PriA binding, biotinylated peptide; inhibition, % at 33 µM; 0.6% of 430,000 active; AID 1272365; in the data active = inhibition mostly above about 37%, no sharp cut-off; inactive = mostly below about 20%;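 note: plate controls were negative control peptide for no effect and reference peptide for full effect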
# PrPC surface inh – reduces human prion protein on the cell surface | P04156 | cell surface PrPC, TR-FRET read-out | inhibition, % at 13.8 µM | 0.43% of 370,000 active; in the data active = inhibition above about 24%; note: 0% = median of the test wells and 100% = reference compound wells
# Vc quorum ag-2 – quorum light induction in BH1578 reporter strain | AID 602243 | 620 tested, under 10 active | shares compounds with Vc quorum ag-1 | activation, % at 50 µM | V. cholerae BH1578 lux reporter, luminescence, 6 h; call rule not given here
# Numbers without * were called inactive; i = inactive; ? = inconclusive; . = not tested or not shown. Hits are enriched below; roughly 1.6% of the tested compounds scored in any of these assays.
SMILES,PrP 5UTR inh,Vc quorum ag-1,3CLpro inhibitor,PfHsp40 rescue,SSB-PriA inh,PrPC surface inh,Vc quorum ag-2
CC(=NNC(=S)NCc1ccccc1)c1cccc(Br)c1,.,.,.,.,-1.0,.,.
CN(C)c1ccc(C=Nc2nnc(NC(=O)c3ccccc3Br)s2)cc1,.,.,.,.,2.0,.,.
Cc1ccc(C)c(S(=O)(=O)Nc2ccc(-n3cnnn3)cc2)c1,-11.0,36.7*,.,-0.5,-7.1,.,-0.1
O=C(Nc1nnc(C2CC2)s1)c1cccc(S(=O)(=O)N2CCc3ccccc32)c1,-5.8,19.2,1.1,-0.1,-8.0,-5.9,0.2
COC(=O)c1cc(COC(=O)c2ccc(OC)c(S(=O)(=O)N3CCCC3)c2)oc1C,-1.6,12.5,-5.4,-0.2,-14.6,-3.2,-0.1
Clc1ncnc2scc(-c3ccccc3)c12,-31.6,12.5,1.1,-0.9,-18.1,3.8,0.1
Cc1ccc(S(=O)(=O)NCCC(=O)O)cc1,-11.0,33.3*,-2.4,1.1,-15.7,-1.1,0.0
CCOc1coc(C(=O)Nc2cc(Cl)ccc2C)cc1=O,.,.,.,.,-15.0,.,.
O=C(Nc1cccc(-c2ccc(N3CCOCC3)nn2)c1)C(F)(F)F,.,.,.,.,5.0,.,.
Cc1nn(-c2ccccc2)c(N)c1N=Nc1ccc(Cl)cc1,-118.4,-8.3,4.9,?,70.6,-2.6,.
O=C1C[C@H](C(=O)O)CN1,.,.,.,.,-5.0,.,.
COCCNc1nc2c(c(=O)n(Cc3ccc(OC)cc3)c(=O)n2C)n1C,-9.0,14.3,0.4,0.9,-0.9,-6.0,0.3
COC(=O)c1ccc2nc(NC(=O)c3ccc(N(C)C)cc3)sc2c1,.,.,.,.,-5.0,.,.
O=C(c1ccco1)N1CCc2ccc(NS(=O)(=O)c3cccc(Cl)c3)cc2C1,.,.,.,.,0.0,.,.
CCC(=O)c1ccc(N2CCCCCC2)c(F)c1,-32.0,43.5*,1.8,-2.6,-57.9,2.4,-100.0
CCNC(=O)CCSc1nnc(-c2ccco2)o1,9.3,835.0*,4.8,1.6,-10.1,-5.6,i
O=C(NCCn1ncc2c(N3CCCC3)ncnc21)C1CC1,.,.,.,.,-14.0,.,.
COC(=O)Cn1nc(-c2ccccc2)c2ccccc21,.,12.5,-2.6,-0.3,-14.7,5.2,0.0
COc1ccc(CNC(=O)CSc2nc3c(oc4ccccc43)c(=O)n2CC2CCCO2)cc1 (stereo unspecified),-3.5,14.3,.,0.2,-0.5,-4.2,0.0
O=C(NCc1ccccc1F)C(=O)NCC1CCCN1S(=O)(=O)c1ccccc1 (stereo unspecified),-26.1,12.5,.,0.3,-12.7,0.9,1.0
CCc1cc2cc(C)cc(C)c2nc1SCC(=O)N1CCN(C(=O)c2ccco2)CC1,-12.4,0.0,-1.2,-1.2,-5.7,0.2,.
Cc1ccc(S(=O)(=O)Nc2ccccc2F)cc1C(=O)NCCCN1CCCC1=O,-6.4,14.3,3.0,-0.6,-5.1,-1.3,0.0
O=C(COC(=O)/C=C/c1cccc(F)c1)NC1CCCC1,-2.4,24.2,.,-0.3,3.2,-2.4,105.0
Cn1nnn(-c2ccc(NC(=O)c3cc(=O)c4ccccc4o3)cc2)c1=O,.,.,.,.,-4.0,.,.
Cc1noc(C)c1S(=O)(=O)N1CCCC(C(=O)NCCC2=CCCCC2)C1 (stereo unspecified),-3.3,20.0*,-1.6,-0.6,-23.1,-4.5,1.5
SMILES,PrP 5UTR inh,Vc quorum ag-1,3CLpro inhibitor,PfHsp40 rescue,SSB-PriA inh,PrPC surface inh,Vc quorum ag-2
CCOC(=O)c1c(C)[nH]c(C(=O)COC(=O)C2(C)CC2(Cl)Cl)c1C (stereo unspecified),-34.3,12.5,-5.1,-1.1,-0.6,4.9,0.0
CCn1ccnc1N1CCN(C(=O)C2(c3ccc(Cl)cc3)CCCC2)CC1,.,.,.,.,20.0,.,.
O=C(O)C1C2CCC(C2)C1C(=O)NCCc1ccc(F)cc1 (stereo unspecified),1.0,-0.2,4.9,0.0,-11.4,-6.5,.
CCOC(=O)c1sc2cc([N+](=O)[O-])cc(SCCO)c2c1N,-6.7,22.8*,-1.9,-0.8,-8.7,-12.8,-0.2
CC(C)(C)Cc1nc(-c2ccccn2)no1,-45.7,14.3,-3.7,0.8,-4.2,-1.1,0.3
c1cn2cc(CN3CCOCC3)nc2s1,.,12.5,0.1,-1.4,-4.5,2.3,0.0
COC(=O)c1ccccc1C(=O)N1CCc2c(cnc3cc(C)nn23)C1,.,.,.,.,-1.0,.,.
Cc1cc(C)c(S(=O)(=O)Nc2ccccn2)c(C)c1,-22.0,52.3*,5.4,0.2,-5.7,4.1,-0.1
CCCCN(Cc1nc2ccccc2c(=O)[nH]1)C(=O)CN1C(=O)NC2(CCCCC2)C1=O,-15.4,109.9*,.,?,-8.5,-7.3,4.0
O=C(OC1CCN(c2ncc(C(F)(F)F)cc2Cl)CC1)c1ccc(Cl)cc1,-22.1,12.5,-7.8,-1.3,-24.8,3.5,-0.2
COc1ccc2c(c1)CCC[C@@]2(O)CNS(=O)(=O)c1ccc(OCC(N)=O)cc1,.,.,.,.,-9.0,.,.
CC(=O)Nc1ccc(S(=O)(=O)NCCC(=O)OCC(=O)c2cc(C)ccc2C)cc1,-27.1,14.3,.,-1.1,-3.1,5.2,0.0
COC(=O)c1cc(C(=O)OCC(=O)c2ccc3c(c2)NC(=O)CO3)cc([N+](=O)[O-])c1,-59.0,14.3,.,-1.1,-0.7,-3.6,9.6
COC(=O)c1c(-c2ccc(Br)cc2)noc1N,-22.1,16.7*,-2.2,2.8,4.8,-4.5,10.4
Cc1cc(Oc2ccc(C#N)cc2)nc(N2CCOCC2)n1,-16.4,25.0*,-3.5,-1.0,-1.4,-6.2,-0.1
O=c1[nH]c2ccccc2n1Cc1ccc(Cl)cc1,-7.3,16.7*,-9.1,0.3,0.7,-8.1,0.7
CCCCn1nnnc1NCc1ccc(N2CCCC2)cc1,-4.7,828.8*,-1.9,-0.3,6.5,-7.2,3.1
O=C(NCc1ccc2c(c1)OCO2)C1CCCN1C(=O)Nc1cccc(Cl)c1 (stereo unspecified),-17.1,5.6*,0.0,0.5,4.1,-2.7,0.1
Cc1ccc2onc(CC(=O)O)c2c1,-12.1,23.7,1.9,-0.4,-20.4,2.9,0.1
Cc1[nH]c2ccc3c(ncn3CCC#N)c2c1C,-15.6,14.3,-7.5,1.1,-4.7,0.0,0.8
CN(C1CCCCC1)S(=O)(=O)CCNC(=O)c1ccccc1,-4.3,14.3,.,-0.3,-10.5,-0.5,0.3
OCCCCC#Cc1c(-c2ccsc2)sc2ccccc12,-11.6,i,7.7,?,-13.7,-5.5,.
Cc1ccc2nc(SCc3nnc(-c4ccccc4Br)o3)[nH]c2c1,-19.1,12.5,4.9,-0.7,-3.9,4.0,0.3
CC(C)(C)c1ccc2c(c1)OC(C(=O)N/N=C/c1ccncc1)CO2 (stereo unspecified),.,.,.,.,i,.,.
Cc1cc(C)n(-c2nc3ccccc3s2)n1,-37.7,i,-2.8,0.4,-15.7,2.1,.
Cc1nnc(NC(=O)c2cccc(S(=O)(=O)N3CCc4ccccc43)c2)s1,-10.8,18.4,-2.2,-0.6,-9.2,0.1,0.0

# Screens: PubChem, several laboratories
